Data taken from PubChem BioAssay (NCI).
“And” between values parts separate entries of the source, which are not always exact repeats. Equal values may be shown once. Compounds without any hit were thinned out: in the full panel of roughly 83,000, 20% have a hit.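 48-hour exposure, single concentration, 96-well plates; percent growth endpoint where 0 means no net growth. Active: below 10.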 Values without a mark were called inactive. The source made the active and inactive calls.

test system: MDA-MB-468 breast; assay: NCI-60 one-dose screen, 48 h (100 = growth as untreated, 0 = no growth, -100 = all killed); conditions: 10 µM unless noted

| SMILES | growth |
| --- | --- |
| O=C(/C=C/c1ccccc1)c1cccc(O)c1 | 111% and 90.2% |
| CCNC(=O)N1CCc2cc(OC)c(OCCc3ccc(OC)c(N)c3)cc2C1c1cc(C)c(C)cc1C (stereo not given) | 42% |
| Fc1ccc(C2CC(c3cccc(Nc4ccncc4)c3)=NN2c2ccccc2)cc1 (stereo not given) | -2.33% (active) |
| O=C(Nc1ccc2[nH]c3ccccc3c2c1)c1ccccc1Cl | 44.8% |
| CC1(C)S[C@@H]2[C@H](NC(=O)[C@H](C(=O)O)c3cccs3)C(=O)N2[C@H]1C(=O)O | 102% |
| Cc1cc(C(c2ccccc2)c2ccccc2)ccc1NS(=O)(=O)c1ccccc1 | 111% |
| CN(C)c1ccc([C@@H](C(=O)Nc2cccc([N+](=O)[O-])c2)N(C(=O)c2cc3ccccc3[nH]2)c2cccc([N+](=O)[O-])c2)cc1 | 97.8% |
| O=C(/C=C/c1ccc(Cl)cc1)c1ccc(-n2cc(CN3CCN(c4cc5c(cc4F)c(=O)c(C(=O)O)cn5C4CC4)CC3)nn2)cc1 | 74.4% |
| NC(N)=Nc1ccc(Oc2cccc(Oc3ccc(Cl)c(C(F)(F)F)c3)c2)cn1 | -79.3% (active) |
| Cc1cc([N+](=O)[O-])ccc1NC(=O)c1ccc2c(c1)nc(-c1ccccc1)n2C1CCCCC1 | 100% |
| CCOC(=O)c1cnn(CC(C)O)c1NC(=O)NCc1ccccc1C(F)(F)F (stereo not given) | 103% |
| CN(C)c1nc2c(N)ncnc2n1C1OC(CO)C(O)C1O (stereo not given) | 102% |
| O=C1c2ccccc2OC=C(c2ccccc2)N1CCCCNc1ccc(F)cc1 | 76.3% |
| COC(=O)[C@@H]1[C@H]2C[C@H]3c4[nH]c5cc(OC)ccc5c4CCN3C[C@@H]2C[C@H](OC(=O)/C=C/c2ccnc(OC)c2)[C@H]1OC | 76.9% |
| OB(O)c1cccc(-c2nc3ccc4[nH]ncc4c3c3c2CCCC3)c1F | 55.3% |
| Cn1ccnc1C(=O)/C=C/c1ccc(CC(=O)Nc2ccc(S(F)(F)(F)(F)F)cc2)cc1 | -22.9% (active) |
| O=C1C(Cl)=C(Cl)C(=O)c2c1nc1n2CCCC1 | 96.7% |
| Clc1cc(Cl)cc(N2N=C(c3cccc(Nc4ccncc4)c3)CC2c2ccc3c(c2)OCO3)c1 (stereo not given) | 24.8% |
| CCN(CC)c1ccc(/C=N/NC(=O)CSc2nc3ccccc3c(=O)n2Cc2ccc(S(N)(=O)=O)cc2)c(O)c1 | -11% (active) |
| O=C(Nc1cccc([N+](=O)[O-])c1)c1ccc2ccccc2c1O | 52.4% |

| SMILES | growth |
| --- | --- |
| Cc1ccccc1CNc1ccc(N2CCOCC2)cc1 | 97.8% |
| Nc1c(C(=O)Nc2ccccc2Cl)sc2nc3c(cc12)C(=O)CCC3 | 24.9% |
| CCc1ccc(-c2nnc(COc3ccc(-c4nc5cc(Cl)c(Cl)cc5[nH]4)cc3OC)o2)cc1 | 76.4% |
| c1cc[n+](C2c3ccccc3C([n+]3ccccc3)c3ccccc32)cc1 (stereo not given) | -37.4% (active) |
| CCNc1nc(N2CC(=O)Nc3cc(OC)ccc32)c2ccccc2n1 | 1.34% (active) |
| Nc1ccc(S(=O)(=O)Nc2ccsc2-c2nc(-c3ccccc3)no2)cc1 | 43.1% |
| O=C(/C=C/c1c[nH]c2ccccc12)c1cc2ccccc2o1 | 121% |
| Cn1cc(-c2ccc3c(Nc4cccc(NC(=O)Nc5cccc(F)c5)c4)ncnc3c2)cn1 | 3.69% (active) |
| COc1ccc(-c2nc3ccc(Cc4ccc5nc(-c6ccc(OC)cc6)[nH]c5c4)cc3[nH]2)cc1 | -20.2% (active) |
| Cn1c(=O)c2[nH]c(Cc3ccc4c(c3)OCO4)nc2n(C)c1=O | 106% |
| Brc1ccc(-n2cc(-c3nn[nH]n3)c(-c3cccs3)n2)cc1 | 92.4% |
| O=C(CSc1nc2ccc([N+](=O)[O-])cc2[nH]1)Nc1ccc(Br)cc1 | 14.1% |
| CCCCCCCNC(=O)CCCNc1ncnc2c1ncn2-c1cccc(C(C)O)c1 (stereo not given) | 59.7% |
| O=C(NCc1cccc(C(F)(F)F)c1)[C@H](CCC(=O)N1CCN(C2CCCCC2)CC1)N1C(=O)[C@@H](N2C(=O)OC[C@@H]2c2ccccc2)[C@H]1/C(Cl)=C/c1ccccc1 | -5.16% (active) |
| C=CN(C(=O)N1CCN(c2cc3c(cc2F)c(=O)c(C(=O)O)cn3C2CC2)CC1)c1nc(-c2ccccc2)cs1 | 100% |
| COc1ccc(-c2[nH]ncc2-c2cc(OC)c(OC)c(OC)c2)cc1 | -4.91% (active) |
| COc1ccc(C2=NN(/C=C3\SC(=O)NC3=Nc3ccc(F)cc3)C(c3ccc(F)cc3)C2)cc1 (stereo not given) | 101% |
| O=C(/C=C/c1ccccc1)c1ccccc1 | 74.8% |
| CCC1(/C=N/NC(N)=S)NC(=O)NC1=O (stereo not given) | 106% |
| COc1ccc2nc(NC(=O)Nc3c(F)cccc3F)sc2c1 | 96.1% |
